RE007 growth inh: less growth of the S. pombe RE007 Vpr strain | Potency, µM (series often up to 92.2 µM), for the others: at the highest dose activity change, negative = less growth, hits mostly inhibitors | AID 651644 | hit rate 0.21% among 360,000 | S. pombe RE007 Vpr strain, BacTiter-Glo ATP luminescence, 24 h; active = well fitted falling curve with a large enough effect; inconclusive = small, poorly fitted or top-dose-only effect; inactive = no such curve, though single readings can be large or run the other way; note: nearly all actives have a fitted effect of over 50% in size
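Fission yeast strain RE007, carrying one chromosomally integrated HIV-1 vpr copy, was seeded at OD 0.01 in PMG+AL medium with 23 nL pinned compound. After 24 h at 30 °C and 99% humidity, viability was read by BacTiter-Glo luminescence.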
TbPYK inhibitor: blocks Trypanosoma brucei pyruvate kinase; TbPYK enzyme, Kinase-Glo Plus ATP luminescence, 45 min; Potency, µM (titrated, usually from 76.8 µM), for inactives: top-dose activity, negative = inhibition, hits mostly inhibitors; hit rate 0.12% among 410,000; AID 624173; note: nearly all actives have a fitted effect of over 50% in size
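Glycolytic pyruvate kinase of T. brucei was incubated with substrate, test compound and 130 uM ADP for 45 minutes at room temperature. Luminescent Kinase-Glo Plus signal was measured after 10 minutes.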
Giardia FBPA inh: Giardia lamblia aldolase inhibition | A8B2U2 | purified Giardia FBPA | Potency, µM (top dose mostly 59.6 µM), for the others: top-dose activity, negative = inhibition, hits mostly inhibitors | hit rate 0.71% among 290,000; note: nearly all actives have a fitted effect of over 55% in size
Target sequence (A8B2U2 whole entry, looked up): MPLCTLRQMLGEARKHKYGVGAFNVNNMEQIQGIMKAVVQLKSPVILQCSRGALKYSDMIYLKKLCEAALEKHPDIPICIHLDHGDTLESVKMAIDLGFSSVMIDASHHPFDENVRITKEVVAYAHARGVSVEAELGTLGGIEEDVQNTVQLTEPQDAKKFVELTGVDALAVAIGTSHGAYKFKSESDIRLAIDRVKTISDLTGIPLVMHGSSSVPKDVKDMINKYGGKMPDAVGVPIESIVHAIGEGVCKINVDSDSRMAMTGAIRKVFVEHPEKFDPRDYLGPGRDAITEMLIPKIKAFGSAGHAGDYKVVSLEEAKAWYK
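40 nM FBPA preincubated 10 min at RT with compound (up to 57.5 uM final), then substrate plus GAPDH/TPI/NAD/arsenate coupling and diaphorase/resazurin added. Fluorescence read after 20 min at RT, 525/598 nm.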
LmPK inhibitor: LmPK (Leishmania mexicana) enzyme inhibition. Q27686. purified LmPK, Kinase-Glo ATP luminescence, 1 h. Potency, µM (series often up to 57.5 µM), without a hit: at the top dose activity change, negative = inhibition, usual class: inhibitors. hit rate 0.37% among 290,000
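qHTS format; LmPK 0.1 nM; substrates PEP 0.5 mM and ADP 0.1 mM. One-hour room-temperature incubation, then coupled luciferase luminescence; 0.5 nM enzyme wells mark activation.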
* hit, by the source's call; ? = inconclusive; · = no result shown; [ ] = another dose, or the depositor's remark. Most compounds without a hit are left out; they make up all but 0.95% or so of the library. Unless noted, calls come from the whole dose curve; as a rule, active = well fitted curve in the direction sought with a large enough effect; inconclusive = small, poorly fitted or top-dose-only effect, or another doubt; inactive = no such curve, though single readings can be large; an effect the other way counts as inactive or inconclusive. % is set by controls: 0 for no effect and ±100 for the full control effect; potency is the fitted concentration of half-maximal effect.

SMILES	RE007 growth inh	TbPYK inhibitor	Giardia FBPA inh	LmPK inhibitor
COCCN(C(=S)Nc1c(C)cc(C)cc1C)C(C)c1cccs1 (stereo unspecified)	-13.4%	-3.9%	?	-1.6%
COc1ccc(-c2nc3c(Br)c(N)c(Br)cc3o2)cc1	-9.3%	-2.5%	?	22.4µM*
CC(C)C[C@H](NC(=O)[C@@H]1CCC(=O)N1)C(=O)N[C@@H](Cc1ccc(O)cc1)C(=O)N[C@@H](CCC(=O)O)C(=O)N[C@@H](CC(N)=O)C(=O)N[C@@H](CCCCN)C(=O)N1CCC[C@H]1C(=O)N[C@@H](CCCN=C(N)N)C(=O)N[C@@H](CCCN=C(N)N)C(=O)N1CCC[C@H]1C(=O)N[C@@H](Cc1ccc(O)cc1)C(=O)O	·	·	-1.9%	·
CC(C)Cc1ccc(CN2CCCC(NC(=O)CCn3cnnn3)C2)cc1 (stereo unspecified)	-7.3%	2.4%	·	-0.4%
CCOc1ccc(N2C(=O)CC(N3CCC(NC(=O)Nc4ccccc4)CC3)C2=O)cc1 (stereo unspecified)	22.4µM*	-10.9%	-11.9%	4.2%
O=C(Nc1nnc(-c2ccc(F)cc2)s1)c1ccco1	-13.0%	0.8%	-4.6%	6.2%
Cc1c(N)cc(N)cc1C(=O)O	2.3%	-2.6%	4.46µM*	-1.5%
CCOc1ccc(-c2cn3ccccc3n2)cc1	?	?	-16.2%	12.6µM*
CCCCCCCCCCCCCCCCn1cc[n+](C)c1	14.1µM*	-2.3%	1.9%	3.1%
O=C(Nc1c(C(=O)c2ccccc2)oc2ccccc12)c1cc(=O)c2ccccc2o1	·	4.9%	·	·
CCCCCCCCCCCCCC[C@@H](O)[C@@H](O)[C@@H](N)CO	·	·	10.1%	·
COc1ccc(S(=O)(=O)N2CCCCCC2)cc1C(=O)N(C)Cc1ccccc1F	4.6%	0.1%	·	·
O=C(NCc1cccnc1)c1ccc2sc([C@H]3C[C@H](O)[C@@H](CO)O3)nc2c1	-7.3%	5.6%	·	·
Nc1[nH]c(C(=O)c2ccccc2)c(-c2ccc(C(F)(F)F)cc2)c1C(=O)NCc1ccc(Cl)cc1Cl	26.7%	5.3%	·	·
Oc1c(Cl)cccc1Cc1cc(Cl)cc(Cl)c1O	35.5µM*	-8.4%	·	·
COc1cccc(-n2c(=O)c3ccccc3n3c(=S)[nH]nc23)c1	6.0%	?	?	3.2%
CC(=O)Nc1ccc(CN2C(=O)C(Cc3ccccc3)ON=C2c2cccc(F)c2)cc1 (stereo unspecified)	-3.1%[18.4 µM]	-0.5%	·	·
CCCCn1c(-c2csc(C(C)C)c2)n[nH]c1=S	-1.0%	?	17.3%	?
O=c1[nH][nH]c2c(N=Cc3ccccc3O)ccc(F)c12	6.4%	-17.5%	6.29µM*	-22.9%
CCN1C(=O)CC(Sc2ccccc2C(=O)O)C1=O (stereo unspecified)	4.7%	-14.2%	2.5%	2.2%
CCOC(=O)N=Nc1c2ccccc2c2nc3no[nH]c3nc12	5.01µM*	2.9%	1.58µM*	-5.4%
CCOC(=O)N1CCN(CCC(=O)c2ccc(OC)cc2)CC1	28.2µM*	-7.0%	-2.8%	-1.0%
Cc1ccc(C)c(-n2c3nc(=O)n(C)c(=O)c-3cc3ccccc32)c1	9.6%	0.3%	6.3%	6.6%
CC1(C)C=C2C(=NN(c3ccccc3)C(N)=C2C#N)CO1	13.3%	-15.9%	1.58µM*	-4.7%
Cc1ccc(/C=N/n2c(-c3cccs3)n[nH]c2=S)cc1	-2.8%	?	1.4%	-15.0%
SMILES	RE007 growth inh	TbPYK inhibitor	Giardia FBPA inh	LmPK inhibitor
CCN1/C(=C2\C(=O)N(C)C(=S)N2C)C=Cc2cc(C)ccc21	-18.5%	-25.2%	-8.6%	15.8µM*
O=C(O)CN1C(=O)C(=O)N(Cc2ccc(Cl)c(Cl)c2)C1=O	-1.5%	-5.0%	1.1%	5.7%
Cc1c(N=CC=Nc2c(C)n(C)n(-c3ccccc3)c2=O)c(=O)n(-c2ccccc2)n1C	·	·	2.3%	-0.7%
CC(N)Cc1c[nH]c2ccc(O)cc12 (stereo unspecified)	-9.9%	-2.4%	3.97µM*	·
COc1ccccc1-n1c(CNC(=O)c2cccc([N+](=O)[O-])c2C)n[nH]c1=S	9.4%	7.94µM*	-17.0%	1.1%
COc1cc(-c2n[nH]c(=S)n2/N=C/c2cccn2C)cc(OC)c1OC	9.0%	?	-14.6%	7.94µM*
CC(=NNC(=S)N1CCN(c2ccccn2)CC1)c1nccs1	35.5µM*	?	·	·
Cc1c(-c2nsc(NC(=O)c3cccs3)n2)nnn1-c1ccc(Br)cc1	·	-7.8%	·	·
Cc1ccsc1/C=N\NC(=O)CC(=O)NCc1ccccc1	1.1%	-6.1%	19.9µM*	-0.3%
CCN1/C(=C2\C(=O)N(C)C(=S)N2c2ccccc2)C=Cc2ccccc21	-28.0%	?	-9.1%	17.8µM*
CCOC(=O)N1CCN(CCC(=O)Nc2ccc(OC)cc2)CC1	-7.9%	-6.1%	0.2%	-14.5%
Fc1cccc(F)c1/C=C/c1ccc2ccccc2n1	?	?	-24.4%	8.91µM*
Fc1ccc(CSc2nc3ccccc3[nH]2)cc1	?	-8.3%	-12.2%	22.4µM*
CN(c1ncccc1CNc1nc(Nc2ccc3c(c2)CC(=O)N3)ncc1C(F)(F)F)S(C)(=O)=O	·	1.4%	·	·
C=C(CCC(=O)c1ccccc1)C(=O)c1ccccc1	31.6µM*	-11.0%	5.0%	-1.2%
CN(C)c1ccc(NC(=O)CCN2C(=O)c3cccc([N+](=O)[O-])c3C2=O)cc1	-12.0%	-18.2%	0.4%	-1.8%
CC(=O)c1ccc(N2CCN(c3ncnc4c3c(-c3ccccc3)cn4-c3cccc(C)c3)CC2)cc1	·	5.2%	·	·
COc1ccc(C(=O)Nc2ccccc2C(=O)N/N=C/c2ccco2)cc1	17.8µM*	?	-4.4%	25.1µM*
Oc1ccc2c3c1O[C@H]1[C@@H](O)C=CC4[C@@H](C2)NCC[C@@]341 (stereo partly specified)	·	-1.6%	·	·
CC(c1ccc(F)cc1)n1c(Cn2ncc3ccccc3c2=O)n[nH]c1=S (stereo unspecified)	18.3%	12.6µM*	6.2%	5.5%
CC(=C/c1ccco1)/C=N/N1CCN(c2ccccc2)CC1	0.3%[3.69 µM]	·	·	15.8µM*
Cc1ccc(C)c(-n2c(-c3cccnc3)n[nH]c2=S)c1	9.4%	?	?	-27.7%
COC1(OC)N=C(N)C2(C#N)C(c3ccc(F)cc3)C12C#N (stereo unspecified)	-0.8%	-19.7%	?	-7.5%
Cc1c(Cl)cccc1-n1c(-c2cccnc2)n[nH]c1=S	-8.9%	7.08µM*	-9.1%	?
CCN(CC)Cc1c(O)ccc2c(=O)c(-c3ccccc3Cl)coc12	-10.2%	-11.9%	-7.8%	-5.8%
SMILES	RE007 growth inh	TbPYK inhibitor	Giardia FBPA inh	LmPK inhibitor
CC(C)OC(=O)c1cc(C(=O)OC(C)C)cc([N+](=O)[O-])c1	·	0.0%[157 µM]	·	·
Cc1cc(Cl)ccc1NC(=O)CCC(=O)N/N=C/c1cccnc1	4.6%	-19.1%	·	-7.9%
O=C(Cc1ccccc1)NS(=O)(=O)c1ccccc1	10.1%	4.7%	·	·
CC1CCN(C(CC(=O)c2ccccc2)C(=O)c2ccccc2)CC1 (stereo unspecified)	4.47µM*	20µM*	·	·
CCn1c(/C=C/c2ccccc2)nc2ccccc21	?	-6.9%	-14.7%	22.4µM*
O=C(N/N=C/c1c(O)n(-c2ccccc2)c(=O)[nH]c1=O)c1ccncc1	-8.7%	2.6%	-0.4%	-4.9%
COc1cc(CNc2ccc3[nH]c(=O)[nH]c3c2)cc(Cl)c1OCC(=O)NC(C)(C)C	-15.2%	-20.0%	9.98µM*	-4.4%
CN(C)C(=O)c1ccc(-c2nc(Nc3ccccc3)c3ccccc3n2)cc1	·	·	-13.2%	·

Screening data deposited in PubChem BioAssay by National Center for Advancing Translational Sciences (NCATS).
